Most compounds without a hit are left out; they make up all but 1.1% or so of the library.
HTR5A inv ag: HTR5A inverse agonism, opioid heterodimer counter-screen | P47898 | HTR5A cell line, luminescence | inhibition, % at 9.3 µM | 0.083% of 340,000 active; in the data active means inhibition mostly above about 23%, no sharp cut-off; inactive means mostly below about 18%
Target sequence (P47898 whole entry, looked up): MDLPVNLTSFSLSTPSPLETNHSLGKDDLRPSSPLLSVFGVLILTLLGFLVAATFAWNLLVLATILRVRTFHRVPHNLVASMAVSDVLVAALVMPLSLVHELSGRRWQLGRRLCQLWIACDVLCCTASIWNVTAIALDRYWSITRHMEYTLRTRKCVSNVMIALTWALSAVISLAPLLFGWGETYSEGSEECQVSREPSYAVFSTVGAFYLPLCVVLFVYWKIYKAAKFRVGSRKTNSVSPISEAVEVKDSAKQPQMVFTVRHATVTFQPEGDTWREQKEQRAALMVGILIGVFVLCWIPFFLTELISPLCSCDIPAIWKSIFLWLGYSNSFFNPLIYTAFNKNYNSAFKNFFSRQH
MOR-DOR ag: agonists of human mu-delta opioid receptor heterodimerization | P35372+P41143 | cells, OPRM1-OPRD1 heterodimerization, luminescence | activation, % at 9.3 µM | 0.3% of 340,000 active; in the data active means activation above about 18%
OPRM1-OPRD1 inv: inverse agonists of human mu-delta opioid receptor heterodimerization; 0.21% of 340,000 active; cell-based MOR-DOR heterodimer luminescence, inverse agonism; P35372+P41143; inhibition, % at 9.3 µM; in the data active means inhibition above about 22%, passing the limit was not always enough
HTR5A ag: activates human HTR5A in OPRM1-OPRD1 agonist counter-screen; P47898; AID 504692; activation, % at 9.3 µM; HTR5A agonist assay, luminescence, cell-based; 0.61% of 340,000 active; in the data active means activation mostly above about 9.5%, no sharp cut-off; inactive means mostly below about 7.6%
Numbers stand for hits; - = inactive.

SMILES	HTR5A inv ag	MOR-DOR ag	OPRM1-OPRD1 inv	HTR5A ag
COc1ccccc1NS(=O)(=O)c1ccc(C)c(C(=O)NC2CCN(Cc3ccccc3)CC2)c1	-	-	-	-
COc1cc(/C=N/Nc2ccccc2[N+](=O)[O-])cc(OC)c1O	-	-	-	-
O=C1CC(C(=O)O)S/C(=N\NC(=O)c2ccccc2)N1 (stereo not drawn)	-	-	-	12
CC(c1ccccc1)C1CC(=O)N(c2ccccc2)C1=O (stereo not drawn)	36	-	35	-
COc1ccc(CN(C(C)=O)c2ccccc2C(=O)O)cc1	-	-	-	-
Cc1nnc(NC(=O)c2nc(S(=O)(=O)Cc3ccccc3)ncc2Cl)s1	-	-	-	10
CCOC(=O)c1c(C)[nH]c(O)c1C=Nc1ccc(C(F)(F)F)cc1	-	-	-	-
O=C(Nc1cc(Sc2ccccn2)cc([N+](=O)[O-])c1)c1cccc(Cl)c1	-	-	-	-
O=C(Cc1ccc(F)cc1)Nc1nccs1	-	-	-	-
CC(=O)N1N=C(c2cccs2)CC1c1cccc([N+](=O)[O-])c1 (stereo not drawn)	33	-	38	-
O=C(CCc1ccccc1)NC(NC(=S)Nc1ccc(Cl)cc1)C(Cl)(Cl)Cl (stereo not drawn)	-	-	-	12
CCCCOc1ccc(C2(C)CC(=O)NC2=O)cc1 (stereo not drawn)	-	-	-	11.5
O=C(COC(=O)C1CCCCC1)Nc1cccc(F)c1	-	-	-	-
COc1ccc(C(=O)NCCOc2cccc(Oc3ccccc3)c2)cc1OC	-	-	-	-
CC(NC(=O)CSc1nc2ccccc2n1C)c1ccccc1 (stereo not drawn)	-	-	-	14
Cc1cc(NS(=O)(=O)c2ccc(NC(=O)c3ccc(F)cc3)cc2)nc(C)n1	-	-	-	-
Cc1nn(-c2ccccc2)c2c1C(c1ccc(Cl)cc1)N(c1ccccc1)C(=O)N2 (stereo not drawn)	-	-	-	-
CCOc1ccc(OCCN2C(=O)c3ccccc3C2=O)cc1	-	-	-	-
O=C(c1cc2ccccc2o1)N1CCN(Cc2ccc3c(c2)OCO3)CC1	-	-	-	11
Cc1cccc2c1-c1sc(C(=O)NCCCN3CCC(C)CC3)cc1CO2	-	-	-	11.0
O=C(/C=C/c1ccco1)OCC(=O)c1cccc([N+](=O)[O-])c1	-	-	29.2	-
CC(=O)N1N=C(c2ccc(Cl)cc2)OC12CCCC2	-	-	-	-
O=C(NNc1ccc([N+](=O)[O-])cc1)Nc1ccccc1	-	-	-	-
Clc1ccc(C(CCN2CCCC2)Cc2ccccc2)cc1 (stereo not drawn)	-	-	-	-
CCN(c1ccccc1)S(=O)(=O)c1ccc(Cl)c(NC(=O)c2ccc(=O)[nH]n2)c1	-	-	-	12
SMILES	HTR5A inv ag	MOR-DOR ag	OPRM1-OPRD1 inv	HTR5A ag
CCOC(=O)C(Cc1ccccc1)NC(C)=O (stereo not drawn)	-	-	-	12
O=C(OCC(=O)N1CCCCC1)c1cc(=O)[nH]c2ccccc12	-	-	-	12.8
CC(C)(C)c1cc(CCC(=O)NNC(=S)NC(=O)c2ccccc2)cc(C(C)(C)C)c1O	82	-	68	-
O=S(=O)(c1ccc(Br)cc1Cl)N1CCN(CCO)CC1	-	-	-	-
O=C1N/C(=C/c2cccn2-c2ccc(F)cc2)C(=O)N1Cc1ccccc1F	-	-	-	11.9
CCCc1cc(=O)oc2cc(C)cc(OC(C)C(=O)NCC3CCC(C(=O)O)CC3)c12 (stereo not drawn)	-	-	-	-
CCOC(=O)c1c(-c2ccc(-c3ccccc3)cc2)csc1NC(=O)CCN1CCOCC1	-	-	-	10.9
COc1ccc(C(=O)O/N=C(\N)Cc2ccc(Cl)c(Cl)c2)cc1OC	-	22	-	42
Brc1ccccc1/C=N/Nc1ccc2ccccc2n1	-	-	-	-
c1cn(CCCNC2=NCCCCC2)cn1	-	-	-	-
O=C(COc1ccc(Cl)cc1)NCc1ccc(F)cc1	-	-	-	-
COc1ccc2nnc(-c3ccccc3)n2n1	-	-	-	-
COC(=O)c1nc2nc(-c3cccs3)cc(C(F)(F)F)n2n1	-	-	-	11
COc1cccc(/C(O)=C2/C(=O)C(=O)N(CCN(C)C)C2c2ccc(Br)cc2)c1 (stereo not drawn)	-	-	-	10
Cc1cccc(OCCCC(=O)Nc2nc3ccccc3[nH]2)c1	-	-	-	10.4
O=C(Oc1cccc(C(=S)N2CCOCC2)c1)c1ccc([N+](=O)[O-])cc1[N+](=O)[O-]	-	-	-	9.4
O=C(Nc1ccc(Oc2ccc(C(=O)O)c(C(=O)O)c2)cc1)c1cccs1	-	-	-	-
CC(C)C[C@@H](CO)N1CCN(CCCc2ccccc2)CCC1=O	-	-	-	-
CN(C)C(CNC(=O)c1ccc2[nH]c(=O)c(=O)[nH]c2c1)c1ccco1 (stereo not drawn)	-	-	-	-
COc1cc(NS(=O)(=O)c2ccc(C)cc2)c2ncccc2c1	-	-	47	-
COc1cccc(N(C(=O)CCl)C(C(=O)NCCc2ccccc2)c2cccs2)c1 (stereo not drawn)	-	68.4	-	60.7
Cc1nc2cc(C(F)(F)F)ccc2n1C1CCN(CC(=O)N2CCOCC2)CC1	-	-	-	9.0
COc1ccc2[nH]cc(CCn3ccc(=O)c(C)c3C)c2c1	-	-	-	11
CC(=O)Nc1ccc(-n2c(C)nc(=O)c(-c3ccccc3)c2C)cc1	-	-	-	10.4
CN(C)S(=O)(=O)c1ccc(/C(O)=C2/C(=O)C(=O)N(Cc3cccnc3)C2c2ccncc2)cc1 (stereo not drawn)	-	-	-	-
SMILES	HTR5A inv ag	MOR-DOR ag	OPRM1-OPRD1 inv	HTR5A ag
COc1ccc(C2C(C#N)=C(N)Oc3c2c(C)nn3-c2ccccc2)cc1Cn1nc(C)c([N+](=O)[O-])c1C (stereo not drawn)	-	-	-	14
CCN=C1S/C(=C/c2ccc(-c3ccc(Cl)cc3C(=O)O)o2)C(=O)N1CC	-	-	-	-
O=C(CNC(=O)C1CCCCC1)OCC(=O)c1ccc(F)cc1	-	-	-	-
O=C(C1CC1)N(CCN(C(=O)C1CC1)c1ccccc1)c1ccccc1	-	-	-	-
C/C(=N/N1CCN(Cc2ccccc2)CC1)c1ccc(Br)cc1	-	-	-	-
C[C@H]1COC(=O)[C@H](Cc2ccc(F)cc2)C/C=C\C[C@H](CC(=O)N(CCO)Cc2ccccc2)C(=O)N1	-	-	-	-
CCOC(=O)N1CCN(c2c(NCCCN(C)c3ccccc3)c(=O)c2=O)CC1	-	-	-	-
CCOC(=O)c1c(NC(=O)CN2CCCCC2)sc(CN(C)C)c1-c1ccccc1	-	-	-	8.1
O=S(=O)(N/N=C/c1ccccc1F)c1ccccc1	-	-	-	-
COc1cc(C(=O)NC(=S)Nc2cccc3nc(C)ccc23)cc(OC)c1OC	-	27	-	30
